# Data taken from PubChem BioAssay AID504834 (National Center for Advancing Translational Sciences (NCATS), 2011).
# Out of some 320,000 compounds screened, about 22,000 (6.9%) were called active. About 27% were inconclusive and are not listed. The sample holds actives, similar compounds and a random draw of the others, so the mix is not that of the screen. Values without a mark were called inactive. Calls come from the whole dose curve; as a rule, active = well fitted inhibition curve with a large enough effect; inconclusive = small, poorly fitted or top-dose-only effect, or another doubt; inactive = no such curve, though single readings can be large or run the other way.
# Experiment: Primary qHTS for delayed death inhibitors of the malarial parasite plastid, 96 hour incubation
# Details: P. falciparum luciferase reporter growth; series mostly up to 28.7 µM; activity change, negative = inhibition: at the top concentration
# Method in brief: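 Plates of compound plus infected erythrocytes (2% hematocrit, 0.05% parasitemia final) incubate 96 hours, 37 C, 5% CO2. Detection reagent added; reduced luminescence from the parasites' luciferase reporter flags inhibition.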
# % is set by controls: 0 for no effect and ±100 for the full control effect; potency is the fitted concentration of half-maximal effect.
SMILES,"activity change, negative = inhibition [%]",Potency
CC(Oc1cc2oc(=O)c3c(c2cc1Cl)CCCC3)C(=O)NCc1ccncc1 (stereo unspecified),-24.1,–
Cc1n[nH]c(=O)c2c(NC(=O)CSc3ccccc3F)oc(C)c12,49.4,–
COc1ccc(C(=O)Nc2sc(C)c(C)c2CN2CCOCC2)cc1,48.4,–
O=C(NC1CCCCC1)C1CCC(CNS(=O)(=O)c2ccccc2)CC1 (stereo unspecified),17,–
Cc1ccc(OCc2n[nH]c(=S)n2-c2ccccc2)cc1,31.5,–
O=C(CCN1C(=O)C2C3CCC(C3)C2C1=O)Nc1ccc(Cl)cc1Cl (stereo unspecified),–,7.38 µM (active)
Cc1cc(C)cc(NC(=S)NC2CC3CCCC(C2)N3Cc2cccs2)c1 (stereo unspecified),–,2.33 µM (active)
CNC(=O)CN1C(=O)NC(c2ccccc2)(c2ccccc2)C1=O,36.1,–
COc1cccc(CNC(=O)c2nnn(CC(=O)Nc3cc(C)ccc3C)c2N)c1,–,11.7 µM (active)
COc1ccccc1-n1c(SCC(=O)O)nc2sc3c(c2c1=O)CCC3,-1.23,–
CCOC(=O)N1CCN(Cc2nc(Cc3cccc(C(F)(F)F)c3)no2)CC1,–,9.28 µM (active)
CCCCC(c1nnnn1CS(=O)(=O)c1ccc(C)cc1)N1CCC(C(N)=O)CC1 (stereo unspecified),-0.154,–
O=C1NC(c2cccc(Cl)c2)Nc2ccccc21 (stereo unspecified),18.4,–
COc1ccc(CCNC(=O)CSc2nnc(-c3cccc(F)c3)o2)cc1OC,278,–
O=C(NNC(=O)c1ccccc1[N+](=O)[O-])Nc1ccccc1C(F)(F)F,–,11.7 µM (active)
CCOc1ccc(NC(=O)c2ccc(NC(=O)C3CCCO3)cc2)cc1 (stereo unspecified),-3.52,–
CN(C)CCNC(=O)c1[nH]nc2c1CCc1ccccc1-2,-2.24,–
NC(=O)C1CCN(c2nc(-c3cccc(F)c3)cs2)CC1,18,–
CCc1nc(Nc2ccc(NC(C)=O)cc2)c2oc3ccccc3c2n1,-16.9,–
Cc1cccc(NC(=O)CSc2nnc(CCNC(=O)OC(C)(C)C)o2)c1C,0.64,–
C=CCN1C(=O)C(O)(CC(=O)c2ccc(Cl)cc2)c2ccccc21 (stereo unspecified),–,14.7 µM (active)
O=C(c1ccco1)N1CCN(Cc2cccc(C(F)(F)F)c2)CC1,13.8,–
CCCCCCCC(=O)OC(CN1CCCCCC1)CN1CCCC1=O (stereo unspecified),47.3,–
CSCCC(NC(=O)COc1ccccc1)C(=O)OCCOc1ccc(F)cc1 (stereo unspecified),13.2,–
COc1cccc(CNC(=O)c2n[nH]c3ccccc23)c1,82.7,–
CCOC(=O)C1CCN(C(=O)COC(=O)C2CCN(S(=O)(=O)c3ccc4c(c3)OCCO4)CC2)CC1,-15,–

SMILES,"activity change, negative = inhibition [%]",Potency
CCCS(=O)(=O)N1CCN=C1SCc1cccc(F)c1,-15.9,–
O=C(COC(=O)c1ccccc1C(=O)N1CCN(c2ccccc2)CC1)NCc1ccccc1,-13.9,–
CCOC(=O)C1=C(C)Nc2sc(C(=O)c3ccc(Br)cc3)c(N)c2C1c1ccc(C(=O)OC)cc1 (stereo unspecified),–,6.57 µM (active)
Cc1ccc(C(=O)NC(=S)NCCN2CCOCC2)cc1,61.8,–
Fc1ccc(CNc2nc3ccccc3n3nnnc23)cc1,–,14.7 µM (active)
CN(C)P(=S)(Nc1ccccc1)C(Cl)(Cl)Cl (stereo unspecified),–,8.28 µM (active)
CCOC(=O)c1c(C)[nH]c(C(=O)OCC(=O)c2ccc(OC)cc2OC)c1C,116,–
Cc1cccc(C(=O)NCCCN2CCCC2=O)c1,32.3,–
O=C(CCN1CCCO1)N1CCCC(N2CCN(c3cccc(C(F)(F)F)c3)CC2)C1 (stereo unspecified),-24.3,–
CCn1c(=O)c(C(=O)NCc2ccc3c(c2)OCO3)c(O)c2ccccc21,12.7,–
CC(CC(=O)N1CCN(c2ccccc2)CC1)c1ccccc1 (stereo unspecified),20.5,–
Cc1ccc(OC(=O)c2cncc(Br)c2)c(C)c1,19.6,–
Cc1ccc(CN(C)Cc2cc(=O)oc3cc(C)c(Cl)cc23)cc1,1.06,–
CCCCn1c(N)c(N(CCC(C)C)C(=O)COC(=O)c2cccnc2OCC)c(=O)[nH]c1=O,52.6,–
O=C(NCCc1ccc(C(F)(F)F)cc1)c1ccc2c(c1)OCO2,17.6,–
COc1ccccc1CNC(=O)CN1CCC(n2cnc3cc(F)ccc32)CC1,45.9,–
Cc1ccc(SCC(=O)Nc2ncc(C)s2)cc1,3.99,–
Cc1oc2c(c1C(=O)N1CCOCC1)C(=O)c1ccccc1C2=O,–,0.828 µM (active)
C=CCOc1ccc(/C=C2/C(=O)ON=C2C)cc1OCC,2.1,–
O=C(CSc1nnnn1-c1ccccc1)NCc1ccco1,-3.7,–
Cc1ccc(S(=O)(=O)NNC(=O)Nc2cccc3ccccc23)cc1,–,1.85 µM (active)
CC(=O)Nc1ccc(NC(=O)COc2ccccc2C(=O)Nc2cccc(Cl)c2Cl)cc1,-7.49,–
CSc1ccc(CNC(=O)c2ccc(NC(=O)C3=CSCCO3)cc2)cc1,–,7.38 µM (active)
CCOC(=O)C1=C(C)NC(=O)NC1c1ccccc1 (stereo unspecified),-18.4,–
O=C(Nc1cccc(Br)c1)c1ccc2snnc2c1,-23.8,–
